This note sets out measurements from publication PMC4336329 (PLoS ONE, 2015).

Molecules are shown by their SMILES. Among all 310,000 compounds or so, about 14,000 (4.5%) showed an effect of 50% or more. The effect is printed as a negative number. The full list was thinned out, with strong results kept by preference.
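Further: peak tail current of the secondary pulse compared with the same well before compound.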

In the assay the target is human ether-à-go-go-related gene (hERG) potassium channel (human, UniProt Q12809). The assay is described as follows: primary screen, population patch clamp on CHO cells stably expressing hERG; higher = less effect of the substance.
Sequence of human ether-à-go-go-related gene (hERG) potassium channel (Q12809 whole entry, looked up): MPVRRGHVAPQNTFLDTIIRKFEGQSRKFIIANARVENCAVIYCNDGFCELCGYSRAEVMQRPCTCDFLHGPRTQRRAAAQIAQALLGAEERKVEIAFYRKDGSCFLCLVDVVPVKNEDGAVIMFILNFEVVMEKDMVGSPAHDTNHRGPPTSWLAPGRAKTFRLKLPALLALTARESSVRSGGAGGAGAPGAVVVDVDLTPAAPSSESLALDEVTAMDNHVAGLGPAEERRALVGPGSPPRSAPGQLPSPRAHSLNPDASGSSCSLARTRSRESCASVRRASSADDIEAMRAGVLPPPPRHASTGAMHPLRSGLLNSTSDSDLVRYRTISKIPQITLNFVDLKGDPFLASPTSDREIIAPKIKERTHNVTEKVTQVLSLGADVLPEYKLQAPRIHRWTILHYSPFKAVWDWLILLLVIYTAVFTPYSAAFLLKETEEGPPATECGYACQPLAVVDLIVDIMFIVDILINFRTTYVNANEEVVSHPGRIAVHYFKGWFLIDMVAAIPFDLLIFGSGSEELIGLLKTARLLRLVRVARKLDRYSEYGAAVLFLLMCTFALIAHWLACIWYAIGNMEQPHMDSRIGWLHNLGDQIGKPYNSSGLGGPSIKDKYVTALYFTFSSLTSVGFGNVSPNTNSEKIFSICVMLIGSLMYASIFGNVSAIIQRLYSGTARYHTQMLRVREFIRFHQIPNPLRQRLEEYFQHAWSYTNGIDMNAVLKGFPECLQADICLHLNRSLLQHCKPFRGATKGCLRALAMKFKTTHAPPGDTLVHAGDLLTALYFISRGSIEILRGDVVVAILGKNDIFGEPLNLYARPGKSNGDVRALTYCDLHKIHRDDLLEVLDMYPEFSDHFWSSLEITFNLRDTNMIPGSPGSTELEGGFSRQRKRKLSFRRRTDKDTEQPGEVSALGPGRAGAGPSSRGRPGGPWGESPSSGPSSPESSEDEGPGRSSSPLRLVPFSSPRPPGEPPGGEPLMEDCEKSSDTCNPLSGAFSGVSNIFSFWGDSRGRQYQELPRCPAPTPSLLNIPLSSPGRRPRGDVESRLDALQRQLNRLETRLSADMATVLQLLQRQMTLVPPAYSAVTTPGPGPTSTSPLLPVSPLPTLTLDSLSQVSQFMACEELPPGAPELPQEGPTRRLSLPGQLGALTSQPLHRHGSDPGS
Regarding `CC(NC(=O)Cn1ccsc1=N)C12CC3CC(CC(C3)C1)C2.Cl` (stereo not shown), the “hERG current change (%, negative = inhibition) at 10uM” value was determined as -34.4%.
Under `CCOC(=O)c1ccc(NCc2cccnc2)cc1` stands 0.518%.
Under `C/C(=N\NC(=O)c1ccc(CN2CCOCC2)cc1)c1cccc([N+](=O)[O-])c1` stands -19.5%.
With `CC(C)NC(=O)[C@]1(C)CCC[C@@]2(C)C3CC[C@@]4(C)C[C@]3(CCC21)CC4=O` (stereo partly shown), the “hERG current change (%, negative = inhibition) at 10uM” value is listed as 6.23%.
For the compound `Br.O=C(CN1C2=NCCN2c2ccccc21)c1ccc(Br)s1`, the “hERG current change (%, negative = inhibition) at 10uM” value was -64.5%.
Under `COc1cccc(C2=NOC(C(=O)NCc3cccnc3)C2)c1` (stereo not shown) stands 35.6%; under `COc1ccc2c(c1)CCc1c(C(=O)Nc3cc(C)n(Cc4ccc(Cl)cc4)n3)noc1-2`, -30.5%; under `CCc1ccc(OCC(=O)N/N=C(\C)c2ccc(-n3ccnc3)cc2)cc1`, -71.8%.
Then `CCN(CC)c1ccc(NC(=O)CN2CCN(CC(=O)Nc3ccc(F)cc3)CC2)cc1`, with -76.4%; and `Cc1oc(-c2cccs2)nc1CN1CC[C@@](O)(c2ccccc2)[C@H]2CCCC[C@@H]21`, with 11.8%; and `c1ccc2c(NC3C4CC5CC(C4)CC3C5)nc(N3CCOCC3)nc2c1` (stereo not shown), with -35.1%.
Take `COc1ccc(CN2CCN(C(=O)CC(C)C)CC2)cc1Br`: the “hERG current change (%, negative = inhibition) at 10uM” value is -4.54%.
`O=C(c1cnccn1)N1CCc2c([nH]c3ccccc23)C1c1cccc(Cl)c1` (stereo not shown): the “hERG current change (%, negative = inhibition) at 10uM” value stood at -33.6%.
Then `CCCC[C@H](CN[C@@H](CNC)[C@H](C)CC)NCCC12CCC(CC1)C2`, with 10.4%; and `Cc1ccccc1CC(=O)N(CCN(C)C)CC1CCCN(Cc2ccccc2F)C1` (stereo not shown), with 1.19%.
Take `CCOC(=O)c1c(NC(=O)COc2ccccc2OCC)sc2c1CC(C)(C)NC2(C)C`: the “hERG current change (%, negative = inhibition) at 10uM” value is 13.3%.
Under `Cl.N/C(=N\O)C1COc2ccccc2O1` (stereo not shown) stands 16.4%; under `CCN1/C(=C\C=C2\C(=O)N(C)C(=S)N2C)Sc2ccccc21`, 24%; under `COC(=O)c1ccc(C(c2c(N)n(CC(C)C)c(=O)[nH]c2=O)N2CCN(c3ccccc3)CC2)cc1` (stereo not shown), -8.97%.
Take `CC(=O)c1cc(CN2CCC(n3nccc3NC(=O)c3ccccc3)CC2)cs1`: the “hERG current change (%, negative = inhibition) at 10uM” value is given as -10.9%.
Under `Cc1ccc(C(C)(C)C)c(OCCCCN2CCCC2)c1` stands -19.9%; under `Cc1cccc(C(=O)N2CCC(N3CCC(C(=O)N4CCOCC4)CC3)CC2)c1`, -9.81%; under `O=C(CN1CCN(S(=O)(=O)c2ccc(F)cc2)CC1)Nc1ccc(F)cc1F`, -60.3%.
For `O=C(c1ccc(F)cc1)C1CCN(Cc2cn[nH]c2-c2ccc(F)cc2)CC1`, the “hERG current change (%, negative = inhibition) at 10uM” value was -75.2%.
Then `Cc1ccc(NC(=O)CCCNC(=O)c2ccc(Cl)cc2)cc1S(=O)(=O)N1CCOCC1`, with -17.9%; and `CCN(c1ccccc1)S(=O)(=O)c1ccc(C(=O)N(CCN(C)C)c2nc3c(F)cc(F)cc3s2)cc1.Cl`, with -54.7%.
Then `CCOC(=O)N1CCN(C(=O)c2ccc(OC)c(OC)c2)CC1`, with 18.5%; and `CCCCNC(=O)c1onc(CSc2ccc(Cl)cc2)c1C(=O)NCCCC`, with -20.5%; and `COc1ccc(CCN2CCCC(CN(C)Cc3cc(Cl)c(O)c(OC)c3)C2)cc1` (stereo not shown), with -65.7%.
Regarding `CCOC(=O)C1(Cc2cccc(OC)c2)CCN(Cc2cccc3cnccc23)CC1`, the “hERG current change (%, negative = inhibition) at 10uM” value was determined as -39.3%.
Then `Cc1cccc(Nc2nc(N)nc(CN3CCC(C(N)=O)CC3)n2)c1C`, with 17.5%; and `CCOc1ccc(OCC(=O)Nc2ccc(S(N)(=O)=O)cc2)cc1`, with -7.32%; and `CCOC(=O)C1CCCN(CC(=O)Nc2c(C(=O)OC)[nH]c3ccc(C)cc23)C1` (stereo not shown), with -36.1%.
Under `Br.CCCCCCCCn1ccc(=N)cc1` stands -27%; under `CCN(C(=O)COC(=O)c1ccccc1NC(=O)c1ccco1)C1CCS(=O)(=O)C1` (stereo not shown), -72.1%; under `Cc1cc(NC(=O)CCN2CCN(Cc3ccccc3)CC2)ccc1Br.Cl`, -28%.
Under `CSCCC(NC(=O)c1ccco1)C(=O)N(C)CC(=O)Nc1c(Cl)cccc1Cl` (stereo not shown) stands 11.8%; under `O=C(C1CC(=O)N(c2ccc(Cl)cc2)C1)N1CCN(Cc2ccc3c(c2)OCO3)CC1` (stereo not shown), -67.7%.
On to `COc1ccc(N2CCN(C(C)C(=O)N3CC(C)OC(C)C3)CC2)cc1.O=C(O)C(=O)O` (stereo not shown), for which the “hERG current change (%, negative = inhibition) at 10uM” value is recorded as 18%.
`COc1cccc(NC(=O)CSc2nc3c([nH]c4ccccc43)c(=O)n2C)c1`: the “hERG current change (%, negative = inhibition) at 10uM” value is listed as 16.4%.
Then `CN1CCN(c2ccccc2NC(=O)c2ccc(-c3ccc(Cl)c(Cl)c3)o2)CC1`, with -3.73%.
On to `COCCN(C(=O)CSc1nnc(C)n1-c1ccc(C)cc1)c1c(N)n(Cc2ccccc2)c(=O)[nH]c1=O`, for which the “hERG current change (%, negative = inhibition) at 10uM” value is -2.83%.
As to `Cc1ccccc1CSCCNC(=O)CCSc1ccccc1`, the “hERG current change (%, negative = inhibition) at 10uM” value is recorded as 2.74%.
Then `Cc1nnc(NC(=O)CSc2nnc(C)n2Cc2ccccc2)s1`, with 17.7%; and `CC(=O)NC1CC2CCCC(C1)N2C(=O)Nc1ccc(Cl)c(C(F)(F)F)c1` (stereo not shown), with -3.34%.
For `O=C(NC1CC1)c1cccc(Br)c1`, the “hERG current change (%, negative = inhibition) at 10uM” value amounted to 0.381%.
Turning to `COc1ccc(-c2nc(-c3ccncc3)no2)cc1`, the “hERG current change (%, negative = inhibition) at 10uM” value is recorded as 10.5%.
Then `CC(=O)c1ccc(NC(=O)Nc2ccc(Br)cc2C)cc1`, with 22.3%; and `CC12CCC(C/C1=N/O)C2(C)C` (stereo not shown), with 6.85%.
Under `Cc1[nH][nH]c(=O)c1N=Nc1ccc(Cl)cc1` stands 2.19%; under `Cc1cc2oc(C(=O)Nc3c(C)n(C)n(-c4ccccc4)c3=O)c(C)c2cc1C`, -24%; under `Cc1ccc(S(=O)(=O)N(C)C)cc1NC(=O)COC(=O)C1CC1`, 16.2%.
Under `Cc1cccc(NC(=O)CCN2C(=O)c3cccc([N+](=O)[O-])c3C2=O)c1` stands 10.8%; under `CCOc1ccc(CN(C)C(=O)c2ccc(NC(=O)CC3SC(N4CCCC4)=NC3=O)cc2)cc1` (stereo not shown), 7.53%; under `O=C(CSc1ccccc1F)Nc1ccc(N2CCOCC2)cc1`, 3.82%.
As for `COc1ccc(-c2nnc(SCC3CCCO3)n2C)cc1` (stereo not shown), the “hERG current change (%, negative = inhibition) at 10uM” value is 0.931%.
Regarding `O=C(COC(=O)c1ncc(Cl)c(Cl)c1Cl)NNC(=O)c1ccccc1`, the “hERG current change (%, negative = inhibition) at 10uM” value stood at -1.26%.
Regarding `O=C(c1cc(COc2ccc(F)cc2Cl)on1)N1CCCCCC1`, the “hERG current change (%, negative = inhibition) at 10uM” value is listed as -3.89%.
In the case of `CCCCc1ccc(NC(=O)N2CCN(c3cc(C)nc4ccccc34)CC2)c(C)c1`, the “hERG current change (%, negative = inhibition) at 10uM” value is reported as -61.6%.
Consider `Cc1ccc(-c2csc(NC(=O)C3=NN(C4CCS(=O)(=O)C4)C(=O)CC3)n2)cc1` (stereo not shown), for which the “hERG current change (%, negative = inhibition) at 10uM” value was determined as -3.9%.
On to `O=C(NCc1ccco1)c1cc2sccc2n1Cc1ccccc1`, for which the “hERG current change (%, negative = inhibition) at 10uM” value is -15.7%.
Then `CC(C)(C)C(=O)N1CCN(c2nc3ccc(Cl)cc3s2)CC1`, with -12.2%; and `Cc1ccc(CN2CCN(Cc3nc4ccccc4nc3C)CC2CCO)cc1` (stereo not shown), with -69.7%.
Under `CCOCCCN(C)C1CCN(C(=O)c2oc3ccccc3c2NC(=O)Cc2ccc([N+](=O)[O-])cc2)CC1` stands -81.5%.
